The values that follow come from ChEMBL document CHEMBL3988442, “University of Dundee, Small-Polar-MMV Screening Library” (2021).

For some of these results: Entries with a potency or affinity are not part of this list.

Holding throughout (set-up): scale not given: direction of the effect not stated beside the values
The target in test [1] is Protein translocase subunit SecA (Escherichia coli (strain K12)) (UniProt P10408). As to the kind of experiment: Assay to Identify E. coli SecA ATPase Inhibitors. Type of test: functional. The settings on record: 30 µM.
Test [2] concerns the target T1, Ubiquitin-activating enzyme e1, putative (Leishmania donovani (strain BPK282A1)) (UniProt E9BSI1).
T1 sequence (whole entry): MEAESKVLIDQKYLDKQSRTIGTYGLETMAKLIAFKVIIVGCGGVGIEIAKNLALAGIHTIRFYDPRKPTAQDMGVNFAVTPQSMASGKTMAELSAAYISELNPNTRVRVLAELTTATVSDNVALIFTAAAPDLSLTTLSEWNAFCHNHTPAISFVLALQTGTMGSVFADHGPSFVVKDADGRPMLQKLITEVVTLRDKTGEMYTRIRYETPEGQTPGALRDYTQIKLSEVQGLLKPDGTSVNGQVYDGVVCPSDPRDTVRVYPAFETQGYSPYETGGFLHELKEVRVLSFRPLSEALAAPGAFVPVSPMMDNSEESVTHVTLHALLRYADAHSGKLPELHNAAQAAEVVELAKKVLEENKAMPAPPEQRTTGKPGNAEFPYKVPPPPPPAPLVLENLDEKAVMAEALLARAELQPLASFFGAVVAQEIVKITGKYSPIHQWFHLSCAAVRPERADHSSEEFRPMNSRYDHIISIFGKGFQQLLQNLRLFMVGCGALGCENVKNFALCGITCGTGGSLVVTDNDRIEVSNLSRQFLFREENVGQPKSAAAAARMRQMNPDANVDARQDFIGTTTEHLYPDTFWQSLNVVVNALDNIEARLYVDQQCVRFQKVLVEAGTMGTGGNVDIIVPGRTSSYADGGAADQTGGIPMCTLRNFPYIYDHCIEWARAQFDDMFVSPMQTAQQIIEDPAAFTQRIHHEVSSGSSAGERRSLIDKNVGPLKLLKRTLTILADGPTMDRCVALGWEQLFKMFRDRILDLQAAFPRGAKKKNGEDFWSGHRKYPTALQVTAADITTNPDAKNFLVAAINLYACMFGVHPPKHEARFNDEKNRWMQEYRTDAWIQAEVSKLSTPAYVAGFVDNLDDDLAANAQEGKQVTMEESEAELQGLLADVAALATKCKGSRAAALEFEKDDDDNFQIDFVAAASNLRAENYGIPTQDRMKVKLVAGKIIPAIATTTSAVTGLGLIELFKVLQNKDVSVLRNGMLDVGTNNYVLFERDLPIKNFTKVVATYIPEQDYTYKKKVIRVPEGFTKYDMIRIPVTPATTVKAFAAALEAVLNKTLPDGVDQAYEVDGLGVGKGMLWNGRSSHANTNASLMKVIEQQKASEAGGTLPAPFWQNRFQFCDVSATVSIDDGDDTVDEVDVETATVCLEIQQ
Put plainly: Leishmania donovani Ubiquitin Activating Enzyme (LdE1). As to conditions: 30 µM. It counts as functional.

In test [3] the target is AMP-activated protein kinase, AMPK (Homo sapiens) (UniProt P54646+O43741+P54619+Q9UGJ0+Q9Y478+Q13131+Q9UGI9). As to the kind of experiment: AMP-dependent Kinase enzyme assay. An in vitro enzyme assay that detects ADP turnover that is directly proportional to AMPK activity. This uses naive AMPK that is activated during the assay with MK-8722. The settings on record: 30 µM. It counts as functional.

Test [4] has as its target Sialic acid-binding Ig-like lectin 9 (Homo sapiens) (UniProt Q9Y336). Put plainly: Hs-Siglec9 ALPHAscreen SOP 20170721. As to conditions: 10 µM. On the technique in general: Bead proximity is the source of the signal in Alpha formats.
For a further test, the system named is Trypanosoma cruzi. As to the kind of experiment: Trypanosoma cruzi phosphomannomutase and mannose-1-phosphate guanylyltransferase assay. It counts as functional. The settings on record: 10 µM.
For test [5], the target named is T2, Arginase-2, mitochondrial (Homo sapiens) (UniProt P78540).
T2 sequence (whole entry): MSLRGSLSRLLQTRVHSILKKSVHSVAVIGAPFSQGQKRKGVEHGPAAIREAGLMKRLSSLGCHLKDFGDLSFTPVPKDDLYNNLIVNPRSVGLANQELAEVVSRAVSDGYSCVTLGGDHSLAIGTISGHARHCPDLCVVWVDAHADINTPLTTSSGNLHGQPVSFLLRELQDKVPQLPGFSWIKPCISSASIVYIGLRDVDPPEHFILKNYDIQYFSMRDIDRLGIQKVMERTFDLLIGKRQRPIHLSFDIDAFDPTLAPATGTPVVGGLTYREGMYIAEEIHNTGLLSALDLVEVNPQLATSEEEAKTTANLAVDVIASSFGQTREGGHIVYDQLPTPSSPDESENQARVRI
Put plainly: in vitro enzyme assay to detect the production of urea directly proportional to the activity of Arginase II. Also: in the data most compounds retested in dose-response had high values. It counts as functional. As to conditions: 33.3 µM.

Test [6] has as its target T3, Proteasome subunit beta (Trypanosoma cruzi) (UniProt O96673).
T3 sequence (whole entry): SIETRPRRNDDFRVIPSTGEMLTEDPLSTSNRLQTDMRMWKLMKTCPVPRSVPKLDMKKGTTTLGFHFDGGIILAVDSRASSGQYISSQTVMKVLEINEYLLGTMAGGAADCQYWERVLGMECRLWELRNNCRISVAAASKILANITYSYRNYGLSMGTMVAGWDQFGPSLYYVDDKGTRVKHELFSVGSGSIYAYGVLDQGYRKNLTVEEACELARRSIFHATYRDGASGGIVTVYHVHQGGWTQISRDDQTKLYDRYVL
As to the kind of experiment: Trypanosoma cruzi proteasome chymotrypsin-like activity (TcProtChymo) assay. Also: in the data most compounds retested in dose-response had high values. Type of test: functional. As to conditions: 9.37 µM.

The species named for another test is Homo sapiens. Put plainly: To identify inhibition of the IFN signalling (Jak-Stat) pathway via expression of an eGFP reporter gene under the control of an IFN-stimulated response element (ISRE) containing MxA promoter. Type of test: functional. As to conditions: 30 µM. (Reporter assays use an easily measured gene product as a stand-in for the process of interest.)

Test [7] deals with T4, Tyrosyl-tRNA synthetase, putative (Trypanosoma cruzi (strain CL Brener)) (UniProt Q4DSP6).
T4 sequence (whole entry): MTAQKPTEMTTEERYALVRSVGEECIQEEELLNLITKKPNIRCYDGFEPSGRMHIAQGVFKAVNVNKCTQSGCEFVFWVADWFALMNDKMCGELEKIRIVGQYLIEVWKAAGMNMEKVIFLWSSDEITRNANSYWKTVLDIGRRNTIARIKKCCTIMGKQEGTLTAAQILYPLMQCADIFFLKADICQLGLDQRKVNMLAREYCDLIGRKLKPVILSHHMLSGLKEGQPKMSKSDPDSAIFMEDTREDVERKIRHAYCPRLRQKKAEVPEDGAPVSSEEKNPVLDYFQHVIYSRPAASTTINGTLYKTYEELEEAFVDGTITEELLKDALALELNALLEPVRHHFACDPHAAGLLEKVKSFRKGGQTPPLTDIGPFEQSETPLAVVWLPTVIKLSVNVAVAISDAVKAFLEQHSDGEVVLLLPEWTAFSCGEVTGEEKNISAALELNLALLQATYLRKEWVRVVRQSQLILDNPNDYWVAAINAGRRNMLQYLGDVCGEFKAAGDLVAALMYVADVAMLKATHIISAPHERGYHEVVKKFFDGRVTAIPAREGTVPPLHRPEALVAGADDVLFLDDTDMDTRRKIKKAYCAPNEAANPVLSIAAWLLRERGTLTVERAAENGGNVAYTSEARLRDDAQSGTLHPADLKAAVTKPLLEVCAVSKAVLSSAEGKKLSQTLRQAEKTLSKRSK
As to the kind of experiment: Trypanosoma cruzi tyrosyl tRNA synthetase (TcYRS) _High Tyrosine SOP. Also: in the data most compounds retested in dose-response had high values. Type of test: functional. The settings on record: 30 µM.

Test [8] deals with T4, Tyrosyl-tRNA synthetase, putative (Trypanosoma cruzi (strain CL Brener)). Put plainly: Trypanosoma cruzi tyrosyl tRNA synthetase (TcYRS) SOP. It counts as functional. The settings on record: 30 µM.
Test [9] deals with Chromo domain-containing protein 1 (Saccharomyces cerevisiae (strain ATCC 204508 / S288c) (Baker's yeast)) (UniProt P32657). As to the kind of experiment: ScCHD-1 Enzyme Inhibition Assay. Also: in the data most compounds retested in dose-response had high values. Type of test: functional. The settings on record: 30 µM.
Sequence of Chromo domain-containing protein 1 (Saccharomyces cerevisiae (strain ATCC 204508 / S288c) (Baker's yeast)) (P32657 whole entry, the tested form may be a part): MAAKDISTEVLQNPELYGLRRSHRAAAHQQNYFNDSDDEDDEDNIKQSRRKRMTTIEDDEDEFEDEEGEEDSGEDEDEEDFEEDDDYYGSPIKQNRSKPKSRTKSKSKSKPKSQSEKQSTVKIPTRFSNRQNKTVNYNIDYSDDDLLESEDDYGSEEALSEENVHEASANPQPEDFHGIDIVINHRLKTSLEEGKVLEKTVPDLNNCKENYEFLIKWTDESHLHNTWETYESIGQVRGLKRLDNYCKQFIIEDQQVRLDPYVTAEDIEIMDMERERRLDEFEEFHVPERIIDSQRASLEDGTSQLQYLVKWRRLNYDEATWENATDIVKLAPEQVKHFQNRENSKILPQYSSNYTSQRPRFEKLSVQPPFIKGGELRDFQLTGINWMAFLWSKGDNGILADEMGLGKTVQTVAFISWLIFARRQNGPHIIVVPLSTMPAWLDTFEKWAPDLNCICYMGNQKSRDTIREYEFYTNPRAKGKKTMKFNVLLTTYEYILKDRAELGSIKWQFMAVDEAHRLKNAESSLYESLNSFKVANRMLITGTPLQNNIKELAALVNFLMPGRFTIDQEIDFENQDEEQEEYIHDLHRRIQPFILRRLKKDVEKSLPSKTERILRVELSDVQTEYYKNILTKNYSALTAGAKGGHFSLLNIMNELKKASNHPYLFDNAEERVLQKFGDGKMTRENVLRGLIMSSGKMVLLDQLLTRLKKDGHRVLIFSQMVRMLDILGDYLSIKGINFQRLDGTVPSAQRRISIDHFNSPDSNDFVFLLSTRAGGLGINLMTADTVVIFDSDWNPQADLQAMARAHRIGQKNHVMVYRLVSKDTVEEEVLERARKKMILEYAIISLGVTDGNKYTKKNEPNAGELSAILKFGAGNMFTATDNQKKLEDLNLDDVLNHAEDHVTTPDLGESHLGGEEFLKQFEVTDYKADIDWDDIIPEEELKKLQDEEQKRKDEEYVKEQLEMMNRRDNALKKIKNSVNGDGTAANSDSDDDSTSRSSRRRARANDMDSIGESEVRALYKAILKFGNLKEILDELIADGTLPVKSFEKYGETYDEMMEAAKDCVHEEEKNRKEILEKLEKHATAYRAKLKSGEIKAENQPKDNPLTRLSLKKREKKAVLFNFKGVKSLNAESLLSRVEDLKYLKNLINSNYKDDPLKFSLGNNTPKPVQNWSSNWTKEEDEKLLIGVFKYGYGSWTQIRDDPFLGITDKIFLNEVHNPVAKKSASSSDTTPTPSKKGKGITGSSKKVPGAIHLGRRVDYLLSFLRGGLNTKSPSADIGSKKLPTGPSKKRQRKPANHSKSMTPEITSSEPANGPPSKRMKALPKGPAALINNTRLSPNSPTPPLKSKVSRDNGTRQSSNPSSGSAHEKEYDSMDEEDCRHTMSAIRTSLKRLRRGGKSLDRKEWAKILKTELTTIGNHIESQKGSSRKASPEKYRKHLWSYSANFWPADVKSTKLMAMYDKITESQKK

Sequence of Sialic acid-binding Ig-like lectin 9 (Homo sapiens) (Q9Y336 whole entry): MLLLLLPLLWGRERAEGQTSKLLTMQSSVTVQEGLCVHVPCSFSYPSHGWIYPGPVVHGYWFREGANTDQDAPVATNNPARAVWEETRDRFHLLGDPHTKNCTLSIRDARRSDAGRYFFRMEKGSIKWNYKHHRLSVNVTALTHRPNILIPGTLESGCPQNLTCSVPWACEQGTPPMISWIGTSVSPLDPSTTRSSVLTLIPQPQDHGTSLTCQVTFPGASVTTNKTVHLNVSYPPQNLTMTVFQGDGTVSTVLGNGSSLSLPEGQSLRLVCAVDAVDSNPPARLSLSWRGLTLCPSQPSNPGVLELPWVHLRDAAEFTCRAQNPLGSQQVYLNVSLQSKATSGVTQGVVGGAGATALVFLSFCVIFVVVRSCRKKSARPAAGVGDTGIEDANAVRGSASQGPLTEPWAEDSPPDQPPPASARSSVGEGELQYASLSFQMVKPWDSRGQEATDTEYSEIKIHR
Sequence of Protein translocase subunit SecA (Escherichia coli (strain K12)) (P10408 whole entry): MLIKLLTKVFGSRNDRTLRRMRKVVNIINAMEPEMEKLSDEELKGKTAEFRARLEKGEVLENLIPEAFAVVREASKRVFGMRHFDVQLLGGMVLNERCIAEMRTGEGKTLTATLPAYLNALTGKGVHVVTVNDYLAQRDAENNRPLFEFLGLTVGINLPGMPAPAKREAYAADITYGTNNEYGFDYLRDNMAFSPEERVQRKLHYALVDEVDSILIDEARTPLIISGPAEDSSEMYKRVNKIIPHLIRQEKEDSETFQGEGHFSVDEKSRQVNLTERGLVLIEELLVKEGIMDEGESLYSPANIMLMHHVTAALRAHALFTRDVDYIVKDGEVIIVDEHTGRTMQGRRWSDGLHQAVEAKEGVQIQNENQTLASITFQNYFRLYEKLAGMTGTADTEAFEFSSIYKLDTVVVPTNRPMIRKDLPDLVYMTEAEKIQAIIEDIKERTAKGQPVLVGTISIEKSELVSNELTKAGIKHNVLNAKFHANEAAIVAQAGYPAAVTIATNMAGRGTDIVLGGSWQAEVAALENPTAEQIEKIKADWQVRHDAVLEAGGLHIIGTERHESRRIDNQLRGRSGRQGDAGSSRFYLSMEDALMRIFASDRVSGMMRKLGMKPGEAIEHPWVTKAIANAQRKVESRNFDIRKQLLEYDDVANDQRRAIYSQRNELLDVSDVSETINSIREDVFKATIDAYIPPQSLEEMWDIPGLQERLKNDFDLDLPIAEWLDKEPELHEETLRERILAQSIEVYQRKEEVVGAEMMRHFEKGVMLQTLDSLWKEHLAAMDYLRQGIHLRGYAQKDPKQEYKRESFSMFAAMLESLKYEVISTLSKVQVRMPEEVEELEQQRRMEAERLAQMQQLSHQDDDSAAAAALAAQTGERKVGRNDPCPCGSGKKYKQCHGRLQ

As for `COc1cccc2cc(CNC(C)(C)C(=O)N3CCC(O)CC3)oc12`, the Percent Effect in [1] was -4.3%; in test [2] it was 5.06%; in test [3], -3.21%; in test [4] it was -2.38%; in the test with Trypanosoma cruzi it was 7.08%; in [5], -0.76%. Moreover, the Percent Effect in [6] is -6.14%; in the test filed under Homo sapiens, -31.3%; in test [7] it was 6.4%; in test [8], 3.8%; in test [9], -3.05%.
Regarding `CCc1ncnc2c1CCN(C(=O)N1CCCC1)CC2`, the Percent Effect in test [1] was -5.11%; in test [2] it was 0%; in [3] it was 4.79%; in test [4], 8.2%; in the test on Trypanosoma cruzi, -2.7%; in test [5] it was -10.9%. Further, the Percent Effect was 12.3% in test [6]; 1.54% in the test listed under Homo sapiens; -3.12% in [7]; -5% in [8]; 2.94% in test [9].
As for `CC1CN(CC(=O)Nc2nncs2)CCN1c1nccs1` (stereo unspecified), the Percent Effect in [1] is 1.26%; in [2] it was 8.11%; in [3], -4.77%; in test [4], -8.19%; in the test on Trypanosoma cruzi, -5.29%; in test [5], 0.924%. Moreover, the Percent Effect is 16.5% in test [6]; 25.9% in the test listed under Homo sapiens; 4.95% in test [7]; 18.3% in test [8]; -4.83% in test [9].
Regarding `Cc1ccc(NC(=O)Nc2cnc(N3CCN(C)CC3)nc2)c(Cl)c1`, the Percent Effect in [1] was -1.85%; in [2], 13%; in [3], 2.69%; in test [4], 2.29%; in the test on Trypanosoma cruzi it was 2.27%; in test [5] it was -5.81%. For the same molecule, the Percent Effect was 5.22% in [6]; 6.92% in the test listed under Homo sapiens; 6.35% in [7]; 11.5% in test [8]; -9.57% in test [9].
For `CC(C)CN1CCCn2nc(CNC(=O)CCCc3cn[nH]c3)cc2C1`, the Percent Effect in test [1] was -4.55%; in test [2] it was 2.67%; in test [3], 1.75%; in test [4] it was 9.18%; with Trypanosoma cruzi, 6.91%; in [5], -0.521%. Moreover, the Percent Effect is 10.8% in test [6]; 0.658% in the test filed under Homo sapiens; 6.01% in [7]; 11.1% in [8]; -7.73% in test [9].
In the case of `CC(C)CN1CCN(C(=O)Nc2cc(C(F)(F)F)c[nH]c2=O)CC1`, the Percent Effect is -3.29% in test [1]; 2.6% in test [2]; 6.98% in test [3]; 4.09% in test [4]; -2.06% in the test with Trypanosoma cruzi; 2.13% in test [5]. The Percent Effect in test [6] was 3.55%; in the test listed under Homo sapiens, 20.1%; in [7], 5.83%; in [8], 12.2%; in test [9], -7.11%.
Regarding `Cc1cnn(Cc2cc(F)ccc2F)c1NC(=O)NC1CC1`, the Percent Effect in [1] is -4.44%; in test [2], 16%; in [3], -4.15%; in [4], 41.4%; in the test with Trypanosoma cruzi, 5.94%; in [5], 29.7%. Moreover, the Percent Effect in [6] was 15.5%; in the test listed under Homo sapiens, 10.9%; in test [7], -16.9%; in test [8] it was 21%; in test [9], -4.35%.
As for `CC(C)(C)c1n[nH]cc1CN1CCc2nc3ccsc3c(=O)n2CC1`, the Percent Effect is -2.34% in [1]; 25.7% in [2]; 7.24% in test [3]; -3.97% in [4]; 2.96% in the test with Trypanosoma cruzi; -7.19% in test [5]. Moreover, the Percent Effect was 18.7% in test [6]; 43.3% in the test filed under Homo sapiens; -1.07% in [7]; 3.9% in test [8]; -5.96% in [9].
Regarding `O=C1OCCN1CCOc1nc(-c2ccccc2Cl)no1`, the Percent Effect in [1] was -6.78%; in test [2], 16.4%; in [3], -3.77%; in test [4], 15.8%; with Trypanosoma cruzi it was 4.7%; in test [5] it was 8.64%. For the same molecule, the Percent Effect in [6] was 12.1%; in the test filed under Homo sapiens, 7.15%; in [7] it was 5.38%; in [8] it was 12.5%; in test [9] it was -6.2%.
With `Cc1nc(Cn2nc(C3CCNCC3)n(Cc3ccccc3)c2=O)no1`, the Percent Effect in test [1] was -0.936%; in test [2] it was 5.41%; in test [3], 0.118%; in test [4], 2.54%; in the test with Trypanosoma cruzi it was -4.25%; in [5], -4.29%. The Percent Effect in test [6] is 12.1%; in the test filed under Homo sapiens, 26.5%; in [7], 3.7%; in test [8] it was 4.88%; in test [9], -4.29%.
In the case of `COc1cccc(CN2CCCC2c2c(C)nn(C)c2C)c1` (stereo unspecified), the Percent Effect is -1.8% in test [1]; -2.53% in test [2]; -4.49% in test [3]; 11.6% in test [4]; 0.661% in the test on Trypanosoma cruzi; 0.38% in test [5]. The Percent Effect in test [6] is -1.72%; in the test filed under Homo sapiens it was -9.36%; in test [7] it was 5.42%; in [8], -1.27%; in test [9], -3.67%.
